In PubChem BioAssay AID1159580 (chemical genetic matrix, 2015):
About 2,000 (36%) of roughly 5,500 compounds were called active. Another 18% or so got no clear call; they are omitted. No stated cut-off is given here; in the data, active means normalized growth mostly below about 0.91 (no sharp cut-off); inconclusive means no clear call, values can overlap the other calls; inactive means mostly above about 0.92. The list shows a part of the results.

Assay: chemical genetic growth profiling, strain panel (AID 1159580);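 further: tested at 20 µM; growth read once vehicle control cultures reached saturation at 30 °C; 1 = growth at the plate median or of vehicle wells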
Conditions: growth OD

Measured: normalized growth

CC1=CC2C(C(C)C)CCC(C)(O)C2CC1 (stereo not drawn)
inactive: S. cerevisiae deletion strains, locus YJL187C, strain SWE1 (second series), stronger effect = lower value 1.01 | S. cerevisiae deletion strains, locus YJL187C, strain SWE1, stronger effect = lower value 1 | S. cerevisiae deletion strains, locus YJR043C, strain POL32, stronger effect = lower value 0.973 | S. cerevisiae deletion strains, locus YJR066W, strain TOR1, stronger effect = lower value 0.914 | S. cerevisiae deletion strains, locus YKL009W, strain mrt4, stronger effect = lower value 0.994 | S. cerevisiae deletion strains, locus YKL068W, stronger effect = lower value 0.972 | S. cerevisiae deletion strains, locus YKL085W, strain MDH1 (second series), stronger effect = lower value 0.979 | S. cerevisiae deletion strains, locus YKL085W, strain MDH1, stronger effect = lower value 0.979 | S. cerevisiae deletion strains, locus YKL160W, strain elf1, stronger effect = lower value 0.968 | S. cerevisiae deletion strains, locus YKL190W, strain CNB1, stronger effect = lower value 0.994 | S. cerevisiae deletion strains, locus YKR001C, strain vps1, stronger effect = lower value 0.989 | S. cerevisiae deletion strains, locus YKR026C, strain gcn3, stronger effect = lower value 0.993 | S. cerevisiae deletion strains, locus YKR091W, strain srl3, stronger effect = lower value 0.987 | S. cerevisiae deletion strains, locus YLL001W, strain dnm1, stronger effect = lower value 0.947 | S. cerevisiae deletion strains, locus YLL026W, stronger effect = lower value 0.988 | S. cerevisiae deletion strains, locus YLL041C, strain sdh2, stronger effect = lower value 0.995 | S. cerevisiae deletion strains, locus YLR027C, strain aat2, stronger effect = lower value 0.978 | S. cerevisiae deletion strains, locus YLR039C, strain RIC1, stronger effect = lower value 0.913 | S. cerevisiae deletion strains, locus YLR058C, strain SHM2, stronger effect = lower value 0.98 | S. cerevisiae deletion strains, locus YLR102C, strain apc9, stronger effect = lower value 0.989 | S. cerevisiae deletion strains, locus YLR113W, strain HOG1, stronger effect = lower value 0.887 | S. cerevisiae deletion strains, locus YLR221C, strain rsa3, stronger effect = lower value 0.986 | S. cerevisiae deletion strains, locus YLR258W, strain gsy2, stronger effect = lower value 0.971 | S. cerevisiae deletion strains, locus YLR268W, strain sec22, stronger effect = lower value 0.949 | S. cerevisiae deletion strains, locus YLR320W, strain mms22, stronger effect = lower value 0.966 | S. cerevisiae deletion strains, locus YLR330W, strain CHS5, stronger effect = lower value 0.982 | S. cerevisiae deletion strains, locus YLR342W, strain FKS1, stronger effect = lower value 0.983 | S. cerevisiae deletion strains, locus YLR357W, strain rsc2, stronger effect = lower value 1.08 | S. cerevisiae deletion strains, locus YLR370C, strain arc18, stronger effect = lower value 0.984 | S. cerevisiae deletion strains, locus YLR371W, strain rom2, stronger effect = lower value 1.01 | S. cerevisiae deletion strains, locus YLR384C, strain iki3, stronger effect = lower value 0.991 | S. cerevisiae deletion strains, locus YLR418C, strain cdc73, stronger effect = lower value 0.966 | S. cerevisiae deletion strains, locus YML016C, strain PPZ1, stronger effect = lower value 0.992 | S. cerevisiae deletion strains, locus YML032C, strain rad52, stronger effect = lower value 0.971 | S. cerevisiae deletion strains, locus YML120C, strain ndi1, stronger effect = lower value 0.966 | S. cerevisiae deletion strains, locus YML124C, strain tub3, stronger effect = lower value 0.985 | S. cerevisiae deletion strains, locus YMR058W, strain fet3, stronger effect = lower value 1.01 | S. cerevisiae deletion strains, locus YMR078C, strain ctf18, stronger effect = lower value 0.981 | S. cerevisiae deletion strains, locus YMR125W, strain sto1, stronger effect = lower value 1.02 | S. cerevisiae deletion strains, locus YMR129W, stronger effect = lower value 0.982 | S. cerevisiae deletion strains, locus YMR205C, strain PFK2, stronger effect = lower value 0.949 | S. cerevisiae deletion strains, locus YMR223W, strain ubp8, stronger effect = lower value 0.964 | S. cerevisiae deletion strains, locus YMR231W, strain pep5, stronger effect = lower value 0.994 | S. cerevisiae deletion strains, locus YMR307W, strain GAS1, stronger effect = lower value 0.993 | S. cerevisiae deletion strains, locus YNL067W, strain RPL9B, stronger effect = lower value 1.02 | S. cerevisiae deletion strains, locus YNL128W, strain TEP1, stronger effect = lower value 0.962 | S. cerevisiae deletion strains, locus YNL183C, strain NPR1, stronger effect = lower value 0.911 | S. cerevisiae deletion strains, locus YNL209W, strain ssb2, stronger effect = lower value 0.984 | S. cerevisiae deletion strains, locus YNL233W, strain BNI4, stronger effect = lower value 1.01 | S. cerevisiae deletion strains, locus YNL248C, strain rpa49, stronger effect = lower value 1.03 | S. cerevisiae deletion strains, locus YNL250W, strain rad50, stronger effect = lower value 0.952 | S. cerevisiae deletion strains, locus YNL271C, strain bni1, stronger effect = lower value 0.986 | S. cerevisiae deletion strains, locus YNL298W, strain CLA4, stronger effect = lower value 0.983 | S. cerevisiae deletion strains, locus YNL307C, strain MCK1, stronger effect = lower value 0.986 | S. cerevisiae deletion strains, locus YNL322C, strain KRE1 (second series), stronger effect = lower value 0.975 | S. cerevisiae deletion strains, locus YNL322C, strain KRE1, stronger effect = lower value 0.984 | S. cerevisiae deletion strains, locus YNR049C, strain mso1, stronger effect = lower value 0.998 | S. cerevisiae deletion strains, locus YNR052C, strain pop2, stronger effect = lower value 1 | S. cerevisiae deletion strains, locus YOL012C, strain htz1 1.19 | S. cerevisiae deletion strains, locus YOL147C, strain pex11, stronger effect = lower value 0.982 | S. cerevisiae deletion strains, locus YOR001W, strain rrp6, stronger effect = lower value 0.989 | S. cerevisiae deletion strains, locus YOR061W, strain CKA2, stronger effect = lower value 0.966 | S. cerevisiae deletion strains, locus YOR069W, strain VPS5, stronger effect = lower value 0.989 | S. cerevisiae deletion strains, locus YOR070C, strain gyp1, stronger effect = lower value 0.975 | S. cerevisiae deletion strains, locus YOR080W, strain dia2, stronger effect = lower value 0.993 | S. cerevisiae deletion strains, locus YOR083W, strain WHI5, stronger effect = lower value 0.964 | S. cerevisiae deletion strains, locus YOR106W, strain vam3, stronger effect = lower value 0.997 | S. cerevisiae deletion strains, locus YOR136W, strain idh2, stronger effect = lower value 0.968 | S. cerevisiae deletion strains, locus YOR144C, strain elg1, stronger effect = lower value 0.985 | S. cerevisiae deletion strains, locus YOR184W, strain ser1, stronger effect = lower value 0.933 | S. cerevisiae deletion strains, locus YOR231W, strain MKK1, stronger effect = lower value 0.911 | S. cerevisiae deletion strains, locus YOR265W, strain rbl2, stronger effect = lower value 0.978 | S. cerevisiae deletion strains, locus YOR270C, strain vph1, stronger effect = lower value 0.959 | S. cerevisiae deletion strains, locus YOR290C, strain snf2, stronger effect = lower value 0.997 | S. cerevisiae deletion strains, locus YOR316C, strain cot1, stronger effect = lower value 0.989 | S. cerevisiae deletion strains, locus YPL051W, strain arl3, stronger effect = lower value 0.946 | S. cerevisiae deletion strains, locus YPL078C, strain atp4, stronger effect = lower value 0.957 | S. cerevisiae deletion strains, locus YPL106C, strain sse1, stronger effect = lower value 1 | S. cerevisiae deletion strains, locus YPL240C, strain hsp82, stronger effect = lower value 0.987 | S. cerevisiae deletion strains, locus YPL256C, strain CLN2, stronger effect = lower value 0.915 | S. cerevisiae deletion strains, locus YPR119W, strain clb2, stronger effect = lower value 0.985 | S. cerevisiae deletion strains, locus YPR141C, strain kar3, stronger effect = lower value 0.97 | S. cerevisiae deletion strains, locus YPR163C, strain tif3, stronger effect = lower value 0.99 | S. cerevisiae deletion strains, locus YPR167C, strain met16, stronger effect = lower value 0.987 | S. cerevisiae deletion strains, strain wtn01, stronger effect = lower value 0.964 | S. cerevisiae strains, strain wild type, stronger effect = lower value 0.969
active: S. cerevisiae deletion strains, locus YLR262C, strain YPT6 (second series), stronger effect = lower value 0.81 | S. cerevisiae deletion strains, locus YNL071W, strain lat1, stronger effect = lower value 0.876
